Screens from PubChem BioAssay.
TRPM1 prom inh: inhibitors of MITF-driven TRPM1 promoter in melanoma cells; SK-MEL-5 TRPM1 promoter luciferase, 24 h; inhibition, % at 12.5 µM; 330,000 compounds, 0.83% hits; AID 488899;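 active = mean inhibition across replicates of 60% or more, whatever share of single replicates reaches that level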
CHOP inh: inhibitors of CHOP induction in ER stress response; CHO-K1 CHOP-promoter luciferase, tunicamycin-induced, 15-18 h; inhibition, % at 10 µM; 220,000 compounds, 3.8% hits;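 active = compounds that reduced the stress-induced luciferase reporter signal by more than about 70% of percent inhibition, limit read from the data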
KKLEB tox: reduces viability of KKLEB cystic fibrosis airway cells; KKLEB CF airway cells viability, ATPlite luminescence, overnight; stronger effect = lower value; cells stimulated with P. aeruginosa culture filtrate; activity change (cytotoxicity), % at 5 µM; 360,000 compounds, 0.36% hits;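 active = corrected activity change at or below -50% at 5 µM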
HIF-2a inh: blocks HIF-2a reporter activity | 786-0 RCC cells HIF-2a reporter, luciferase luminescence, overnight | inhibition, % at 18.8 µM | 360,000 compounds, 0.72% hits | AID 624352;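 active = inhibition of the luminescence signal of 40% or more relative to plate controls, in a single-dose primary screen at 18.75 µM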
CF NFkB block: inhibitors of cystic fibrosis induced NF-kB; AID 588850; 360,000 compounds, 0.86% hits; KKLEB NF-kB-GFP reporter, PAF-induced, GFP fluorescence overnight; inhibition, % at 5 µM;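 active = at least 50% inhibition at 5 µM, scaled per plate between neutral and stimulator controls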;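 also: PAF is a Pseudomonas aeruginosa culture filtrate used as stimulus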
Peg3 promoter: reduces Peg3 promoter-driven luciferase expression in HeLa | HeLa PEG-Prom luciferase reporter, luminescence, overnight | inhibition, % at 20 µM | 360,000 compounds, 1.7% hits | AID 588405;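 active = inhibition of at least 50% at 20 µM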
A number is an active result; . = inactive; / = not tested or not shown; ! = repeats disagree. Sampled rows, rich in hits. Any-hit rate of the full collection: about 4.3%.

SMILES | TRPM1 prom inh | CHOP inh | KKLEB tox | HIF-2a inh | CF NFkB block | Peg3 promoter
N#CCCn1cc(C(=O)N2CCCCC2)c(-c2ccc([N+](=O)[O-])cc2)n1 | . | . | . | . | . | .
CCOc1cccc(-c2c(C(=O)N/N=C(\C)c3ccncc3)nnn2-c2nonc2N)c1 | . | / | . | . | . | .
CCc1ccc(-c2cc(C(=O)Nn3cnnc3)c3ccccc3n2)cc1 | 66 | . | . | . | . | .
CC(C)(C)c1ccc(-c2cc(C(=O)NNC(=O)Nc3ccccc3)c3ccccc3n2)cc1 | . | 94 | . | . | . | .
COc1ccccc1N1CCN(CCN2C(=O)C3CCCCN3C2=O)CC1 (configuration not stated) | . | / | . | . | . | .
COc1ccc(CNC(=O)c2csc(Cc3ccc(Cl)cc3)n2)cc1 | . | 72 | . | . | . | .
COc1ccc(C(=O)Nc2nc(-c3cccs3)c(NC(C)=O)s2)cc1 | . | . | . | . | . | .
O=C(Nc1cccc(C(F)(F)F)c1)c1cc2ncc(Br)cn2n1 | . | 79 | . | . | . | .
N#C/C(=N\Nc1ccc(S(=O)(=O)N2CCOCC2)cc1)C(N)=S | . | . | . | . | . | .
CN(CCO)c1cccc2c1S(=O)(=O)N[C@@H](Cc1ccccc1)CO2 | / | / | / | . | / | /
CC(C)(C)C1=CC(O)(c2ccccc2)C=C(C(C)(C)C)C1=O | . | / | . | . | . | 78
CC(C)(C)OC(=O)N1CCC(c2cc(=O)n3[nH]cc(C(=O)Nc4ccc(F)c(Cl)c4)c3n2)CC1 | . | . | . | . | . | .
CC1CCN(CCCn2c(=S)[nH]c3ccc(N4CCOCC4)cc3c2=O)CC1 | . | . | -67 | . | . | .
Cc1ccc(C)c(Cn2c(C(=O)OC(C)C)cc3c2ccn3C)c1 | . | 73 | . | . | . | .
COc1ccc(CNC(=O)C(c2ccc(C)o2)N(Cc2cccs2)C(=O)Cc2cccs2)cc1 (configuration not stated) | . | . | . | . | . | 60
O=CNc1cc(-c2ccc(C(=O)NC3CC3)cc2)cn2c(-c3ccccc3)cnc12 | / | / | . | . | . | 61
Cc1[nH]n(-c2cccc3ccccc23)c(=O)c1/C=N/c1sc2c(c1C#N)CCC2 | . | . | . | . | . | .
C1=C[C@H]2CCCN3CC[C@@H]([C@@H]2[C@]32CO2)[C@H]1CCOCc1ccccc1 | / | / | / | . | / | /
COc1ccc(Cn2c(-c3ccco3)nc3oc4cc(OC)ccc4c(=O)c3c2=O)cc1 | . | 92 | . | . | . | .
O=C(COC(=O)/C=C/c1ccc(OC(F)F)cc1)NC1CCCCCC1 | . | / | . | . | . | .
Cc1ccc(NC(CNS(=O)(=O)c2ccc(Cl)cc2)c2ccccc2)cc1 (configuration not stated) | . | 104 | . | . | . | .
OC[C@H]1O[C@@H](n2cnc3c(Nc4ccccc4)ncnc32)C(O)[C@H]1O (some centres not stated) | / | . | / | / | / | /
Oc1ccc(Br)cc1-c1cc(-c2ccco2)[nH]n1 | . | 80 | . | . | . | .
CCCS(=O)(=O)NC(=O)C1(C)CCN(C(=O)c2ccc(C(F)(F)F)nc2C)C1 (configuration not stated) | / | / | . | . | . | .
COc1ccc(S(=O)(=O)N2CCCCC2)cc1NC(=O)c1ccc(Cl)nc1 | . | / | . | . | . | .
SMILES | TRPM1 prom inh | CHOP inh | KKLEB tox | HIF-2a inh | CF NFkB block | Peg3 promoter
COc1cc(OC)c(OC)cc1CN(C)C(c1ccccc1)c1nnnn1-c1ccccc1C (configuration not stated) | . | 85 | . | . | . | .
Oc1ccccc1-c1cc(-c2ccco2)[nH]n1 | . | . | . | . | . | .
Clc1ccc(-n2nnnc2-c2cnc3ccc(Cl)cc3c2-c2ccccc2)cc1 | . | . | . | . | . | .
CCc1ccc(N2CC(C(=O)N/N=C/c3cccc([N+](=O)[O-])c3)CC2=O)cc1 (configuration not stated) | . | 83 | . | . | . | .
COc1ccc(N2CC(C(=O)N/N=C/c3c[nH]c4ccccc34)CC2=O)cc1 (configuration not stated) | . | . | . | . | . | .
Cc1cccc(C)c1NC(=O)CN1CCNCC1 | . | 87 | . | . | . | .
COc1cc(/C=C(\C#N)C(=O)c2ccc(O)c(O)c2)cc(I)c1O | . | 86 | . | . | . | .
COc1ccccc1-n1c(-c2ccc(NS(C)(=O)=O)cc2)n[nH]c1=S | . | 93 | . | . | . | .
CC(C)c1ccc(OCc2ccc(C(=O)O)o2)cc1 | . | . | . | 49 | . | 51
COc1cc2c(cc1NC(=O)CN(C)Cc1nc3ccccc3c(=O)[nH]1)oc1ccccc12 | . | 74 | . | . | . | .
C=CCc1cc(/C=N/NC(=O)CSc2nnc(CCCc3ccc(OC)cc3)o2)cc(OC)c1O | . | 78 | . | . | . | .
Cc1cc(N2CCCCC2C)nc(-c2ccccc2O)n1 (configuration not stated) | . | . | . | . | . | .
COc1ccc(-c2ccc(CN3C(C)C(=O)N(Cc4cn(CCC5OCCO5)nn4)CCS3(=O)=O)cc2)cc1OC (configuration not stated) | / | / | . | . | . | .
O=C(O)c1cccc(N/N=C/c2cccc3ccccc23)c1 | 81 | / | . | . | . | .
CC(=O)Nc1ccc(N(C(=O)CNC(=O)c2cccs2)C(C(=O)NCC2CCCO2)c2ccccc2)cc1 (configuration not stated) | . | / | . | . | . | .
O=C(Cc1cccs1)N=Nc1c(O)[nH]c2ccccc12 | . | . | . | . | . | .
Cc1nc([N+](=O)[O-])c(SCC(N)=O)n1Cc1ccccc1 | . | . | . | . | . | .
Cc1c(C(=O)Nc2ccc3c(c2)OCCO3)sc2ncnc(N3CCCCC3C)c12 (configuration not stated) | . | / | . | . | . | .
O=C(CSc1ccc2nnc(-c3ccc(Cl)cc3)n2n1)N1CCc2ccccc21 | . | 79 | . | . | . | .
CC(=O)Nc1ccc(NC(=S)NC(=O)c2cc3ccccc3o2)cc1 | . | . | . | . | . | .
CCC(C)NCCOCCOc1ccc(Cl)c(C)c1C (configuration not stated) | . | . | . | . | . | .
FC(F)(F)c1ccc(-c2noc(CN3CCCN(C4CCCCC4)CC3)n2)cc1 | . | . | . | . | . | .
O=C(O)c1ccc(CSc2nnc(COc3ccccc3)o2)cc1 | . | . | . | . | . | .
Cc1cc(C)c(OCCCCNCc2ccccc2)c(Cl)c1 | . | 75.2 | . | . | . | 53.4
CCN(CC)c1ccc(C(NC(=O)C(C)C)c2ccc3cccnc3c2O)cc1 (configuration not stated) | / | / | . | . | . | .
Cc1ccc(NC2CCCN(C(=O)Cc3nonc3C)C2)cc1C (configuration not stated) | . | / | . | . | . | .
COc1ccc(NC(C)=O)cc1NC(=O)CN1CCN(S(=O)(=O)c2ccc(C(C)C)cc2)CC1 | . | 73 | . | . | . | .
